Results reported in PubChem BioAssay (NCI).
The panel holds about 79,000 compounds, 15% with a hit somewhere; the sample as a whole holds those more often. Activity calls are given as the source filed them. Cut-off read from the data, not from the text of the source: active = growth inhibition above about 70%; inactive = the rest.

Legend:
[1] = NCI Yeast Anticancer Drug Screen. Data for the mlh1 strain (AID 171);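 note: 0% = growth of vehicle-treated control cultures of the same strain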; conditions: S. cerevisiae mlh1 strain growth inhibition, active compounds read high
In short: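 Compounds are applied to a genetically altered yeast strain, and its growth is compared with that of vehicle-treated cultures to give percent inhibition.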

[2] = NCI Yeast Anticancer Drug Screen. Data for the sgs1 strain (AID 173);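 note: 0% = growth of vehicle-only control cultures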; conditions: S. cerevisiae sgs1 mutant, active compounds read high
In short: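 Compounds applied to genetically altered yeast; growth compared with vehicle-treated cultures to give % inhibition.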

[3] = NCI Yeast Anticancer Drug Screen. Data for the mlh1 rad18 strain (AID 175); conditions: S. cerevisiae mlh1 rad18 strain growth inhibition, active compounds read high
In short: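 Cells of a genetically altered yeast strain, deficient in DNA damage repair, were treated with compound. Their growth was then compared with that of vehicle-treated cultures to give inhibition.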

[4] = NCI Yeast Anticancer Drug Screen. Data for the rad18 strain (AID 177); conditions: S. cerevisiae rad18 mutant growth inhibition, active compounds read high
In short: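 Compounds are applied to a repair-deficient yeast strain, and growth is compared with that of vehicle-treated cultures to give percent inhibition.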

[5] = NCI Yeast Anticancer Drug Screen. Data for the rad52 strain (AID 147);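 note: 0% = growth of vehicle-treated control cultures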; conditions: S. cerevisiae rad52 mutant growth inhibition, active compounds read high
In short: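 DNA repair-defective yeast; compound exposure; growth scored against vehicle controls.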

[6] = NCI Yeast Anticancer Drug Screen. Data for the wt1 strain (AID 149);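 note: 0% = growth of vehicle-treated wt1 cultures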; conditions: S. cerevisiae wt1 strain (SPY 50644) growth inhibition, active compounds read high
In short: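 Yeast wt1 strain exposed to compounds; growth inhibition measured relative to vehicle-treated controls.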

[7] = NCI Yeast Anticancer Drug Screen. Data for the rad50EPP+ strain (AID 151);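 note: 0% = growth of vehicle-treated control cultures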; conditions: S. cerevisiae rad50 mutant strain, active compounds read high
In short: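 rad50EPP+ yeast treated with test compounds. Readout: growth vs vehicle control.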

[8] = NCI Yeast Anticancer Drug Screen. Data for the mgt1 strain (AID 153); conditions: S. cerevisiae mgt1 mutant growth inhibition, active compounds read high
In short: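 Growth inhibition relative to vehicle controls was scored for the mgt1 yeast strain after compound exposure.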

[9] = NCI Yeast Anticancer Drug Screen. Data for the rad50 strain (AID 155);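 note: 0% = growth of vehicle-only cultures of the same strain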; conditions: S. cerevisiae rad50 strain growth inhibition, active compounds read high
In short: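 Yeast carrying a defined DNA repair defect were exposed to test compounds, and growth was compared with vehicle-treated controls to give percent inhibition.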

[10] = NCI Yeast Anticancer Drug Screen. Data for the mec2-1 strain (AID 157); conditions: S. cerevisiae mec2-1 strain, active compounds read high
In short: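 Growth inhibition is read against vehicle-treated controls after compound exposure of the mec2-1 yeast strain, which is defective in DNA damage repair or cell cycle control.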

[11] = NCI Yeast Anticancer Drug Screen. Data for the sgs1 mgt1 strain (AID 161);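 note: 0% = growth of cultures given vehicle only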; conditions: S. cerevisiae sgs1 mgt1 strain, active compounds read high
In short: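 Percent growth inhibition was derived by comparing compound-exposed mutant yeast with vehicle-exposed cultures. The strain carries alterations in DNA damage repair.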

[12] = NCI Yeast Anticancer Drug Screen. Data for the CLN2oe strain (AID 163);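 note: 0% = growth of vehicle-only control cultures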; conditions: S. cerevisiae CLN2oe strain, active compounds read high
In short: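 Compound-treated yeast; growth vs vehicle ctrl = % inhibition. Genetically altered strain (cell-cycle control).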

[13] = NCI Yeast Anticancer Drug Screen. Data for the cln2 rad14 strain (AID 165);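 note: 0% = growth equal to vehicle treated cultures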; conditions: S. cerevisiae cln2 rad14 strain, active compounds read high
In short: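 Growth inhibition, relative to vehicle-treated controls, is the read-out. The test organism is a yeast strain with defined genetic alterations, cln2 rad14.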

[14] = NCI Yeast Anticancer Drug Screen. Data for the bub3 strain (AID 167); conditions: S. cerevisiae bub3 mutant strain, active compounds read high
In short: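 Compounds were applied to a genetically altered yeast strain carrying a cell-cycle control defect. Growth inhibition was scored against vehicle-treated controls.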

[15] = NCI Yeast Anticancer Drug Screen. Data for the wt2 strain (AID 169);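 note: 0% = growth of vehicle-treated yeast cultures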; conditions: S. cerevisiae wt2 strain growth inhibition, active compounds read high
In short: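 Compound exposure of yeast; growth compared with vehicle controls; inhibition reported.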

[16] = NCI Yeast Anticancer Drug Screen. Data for the rad14 strain (AID 159);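 note: 0% = growth of vehicle-treated control cultures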; conditions: S. cerevisiae rad14 strain growth inhibition, active compounds read high
In short: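 Yeast cells carrying a defined DNA-repair defect were exposed to compounds, and growth inhibition was calculated relative to vehicle-treated control cultures.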

[17] = at 5.0 µM (retest, dose inferred, filed as 0.5)
[18] = at 50.0 µM (retest, dose inferred, filed as 5.0)

Measured: growth inhibition

COc1cc2cc3c4cc(OC)c(OC)cc4cc[n+]3c(C)c2cc1OC
active: [3]; [18] 80%
inactive: [1]; at 1.2 µM -34% | [1]; at 3.7 µM -28% | [1]; at 11.0 µM -35% | [1]; at 33.0 µM -39% | [1]; at 100.0 µM -49% | [2]; at 1.2 µM -19% | [2]; at 3.7 µM -17% | [2]; at 11.0 µM -28% | [2]; at 33.0 µM -27% | [2]; at 100.0 µM -11% | [3]; [17] 55% | [3]; at 50.0 µM -76.2% | [4]; at 1.2 µM -23% | [4]; at 3.7 µM -27% | [4]; at 11.0 µM -23% | [4]; at 33.0 µM -22% | [4]; at 100.0 µM -22%

CC[n+]1oc(C(=O)c2ccc(Cl)cc2)c(-c2ccccc2)c1-c1ccccc1.[Cl][Fe]([Cl])([Cl])[Cl]
inactive: [5]; at 1.2 µM 4% | [5]; at 3.7 µM 15% | [5]; at 11.0 µM 32% | [5]; at 33.0 µM 57% | [6]; at 1.2 µM 1% | [6]; at 3.7 µM -1% | [6]; at 11.0 µM 4% | [6]; at 33.0 µM 20% | [6]; at 100.0 µM 54% | [7]; at 1.2 µM 16% | [7]; at 3.7 µM 37% | [8]; at 1.2 µM -2% | [8]; at 3.7 µM -3% | [8]; at 11.0 µM -3% | [8]; at 33.0 µM -1% | [8]; at 100.0 µM 48% | [9]; at 1.2 µM 5% | [9]; at 3.7 µM 8% | [9]; [17] 36% | [9]; at 11.0 µM 41% | [9]; at 33.0 µM 62% | [10]; at 1.2 µM 3% | [10]; at 3.7 µM 1% | [10]; [17] 22% | [10]; at 11.0 µM 11% | [10]; at 33.0 µM 26% | [10]; [18] 57% | [10]; at 100.0 µM 69% | [11]; [17] 34% | [12]; at 1.2 µM 0% | [12]; at 3.7 µM 2% | [12]; at 11.0 µM 7% | [12]; at 33.0 µM 23% | [12]; at 100.0 µM 56% | [13]; [17] 17% | [13]; [18] 57% | [13]; at 50.0 µM 68.2% | [14]; at 1.2 µM -5% | [14]; at 3.7 µM -1% | [14]; [17] 13% | [14]; at 11.0 µM 8% | [14]; at 33.0 µM 25% | [14]; at 50.0 µM 67.5% | [14]; at 100.0 µM 65% | [15]; at 1.2 µM 0% | [15]; at 3.7 µM -2% | [15]; at 11.0 µM -3% | [15]; at 33.0 µM 13% | [15]; at 100.0 µM 59% | [1]; at 1.2 µM 4% | [1]; at 3.7 µM 1% | [1]; at 11.0 µM 9% | [1]; at 33.0 µM 31% | [2]; at 1.2 µM 0% | [2]; at 3.7 µM -1% | [2]; at 11.0 µM 18% | [2]; at 33.0 µM 59% | [3]; [17] 27% | [4]; at 1.2 µM 4% | [4]; at 3.7 µM 7% | [4]; at 11.0 µM 24% | [4]; at 33.0 µM 49%
active: [5]; at 100.0 µM 75% | [7]; at 11.0 µM 75% | [7]; at 33.0 µM 93% | [7]; at 100.0 µM 99% | [9]; [18] 72% | [9]; at 50.0 µM 82% | [9]; at 100.0 µM 77% | [10]; at 50.0 µM 80% | [11]; [18] 79% | [11]; at 50.0 µM 89.3% | [14]; [18] 70% | [1]; at 100.0 µM 74% | [2]; at 100.0 µM 87% | [3]; [18] 78% | [3]; at 50.0 µM 94.2% | [4]; at 100.0 µM 79%

C/C=C/SC(=Nc1ccccc1)Nc1ccccc1
active: [5]; at 100.0 µM 99% | [6]; at 100.0 µM 97% | [8]; at 100.0 µM 98% | [9]; [18] 78% | [9]; at 50.0 µM 88% | [9]; at 100.0 µM 98% | [10]; at 100.0 µM 98% | [16]; at 100.0 µM 99% | [12]; at 100.0 µM 97% | [14]; at 50.0 µM 92.5% | [14]; at 100.0 µM 98% | [15]; at 100.0 µM 98% | [1]; at 100.0 µM 98% | [2]; at 100.0 µM 98% | [3]; [18] 70% | [4]; at 100.0 µM 98%
inactive: [5]; at 1.2 µM -3% | [5]; at 3.7 µM -5% | [5]; at 11.0 µM -6% | [5]; at 33.0 µM -6% | [6]; at 1.2 µM -3% | [6]; at 3.7 µM 0% | [6]; at 11.0 µM -7% | [6]; at 33.0 µM -15% | [7]; at 1.2 µM 3% | [7]; at 3.7 µM 3% | [7]; at 11.0 µM 11% | [7]; at 33.0 µM 23% | [7]; at 100.0 µM 39% | [8]; at 1.2 µM -6% | [8]; at 3.7 µM -8% | [8]; at 11.0 µM -9% | [8]; at 33.0 µM -13% | [9]; at 1.2 µM -5% | [9]; at 3.7 µM -7% | [9]; [17] -10% | [9]; at 11.0 µM -7% | [9]; at 33.0 µM -8% | [10]; at 1.2 µM -6% | [10]; at 3.7 µM -5% | [10]; [17] -9% | [10]; at 11.0 µM -9% | [10]; at 33.0 µM -8% | [10]; [18] 67% | [10]; at 50.0 µM 49.2% | [16]; at 1.2 µM -4% | [16]; at 3.7 µM -4% | [16]; at 11.0 µM -5% | [16]; at 33.0 µM -4% | [12]; at 1.2 µM -9% | [12]; at 3.7 µM -18% | [12]; at 11.0 µM -15% | [12]; at 33.0 µM -24% | [13]; [17] 2% | [13]; [18] 33% | [13]; at 50.0 µM 2.3% | [14]; at 1.2 µM 10% | [14]; at 3.7 µM 8% | [14]; [17] 10% | [14]; at 11.0 µM 7% | [14]; at 33.0 µM -12% | [14]; [18] 36% | [15]; at 1.2 µM -3% | [15]; at 3.7 µM -3% | [15]; at 11.0 µM -7% | [15]; at 33.0 µM -9% | [1]; at 1.2 µM -4% | [1]; at 3.7 µM -3% | [1]; at 11.0 µM -6% | [1]; at 33.0 µM -5% | [2]; at 1.2 µM -4% | [2]; at 3.7 µM -5% | [2]; at 11.0 µM -7% | [2]; at 33.0 µM -3% | [3]; [17] -10% | [3]; at 50.0 µM 66.3% | [4]; at 1.2 µM -2% | [4]; at 3.7 µM -5% | [4]; at 11.0 µM -8% | [4]; at 33.0 µM -9%
